# A number with no mark means an inactive call. Inconclusive results are not listed. Entries that show only a call come without a potency. Calls of active or inactive are those of the source. The call rests on the fitted dose curve; in most records, active means well fitted curve in the direction sought with a large enough effect in the repeat runs; inconclusive means weak or mixed curves; inactive means no such curve, though single readings can be large; an effect the other way counts as inactive or inconclusive.
# Columns and labels:
# [1] = Caspase-3/7 induction in CHO-K1 cells by small molecules, qHTS assay (AID 1346980); further: nearly all actives have a fitted effect of over 15% in size
# Outline: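 Wild-type cells were seeded at 1,500 per well and settled 5 hr at 37 C, 5% CO2, then exposed to DMSO-dissolved compounds for 17 hr. Caspase-Glo 3/7 reagent was added, and luminescence was read after 30min at room temperature.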
# [2] = molecular target: Nuclear receptor subfamily 1 group I member 2 (Homo sapiens) (UniProt O75469); assay: Human pregnane X receptor (PXR) small molecule agonists, qHTS assay (AID 1346982); further: nearly all actives have a fitted effect of over 35% in size; further: potency means the concentration at half of the fitted maximal effect
# Outline: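 PXR-Luc HepG2 reporter cells (CYP3A4-driven luciferase) in 5% charcoal-stripped FBS medium, plated 5 h before compound addition, then treated 24 h at 37C. Luciferase read by ONE-Glo luminescence after 30 min at room temperature.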
# [3] = molecular target: Cytochrome P450 2D6 (Homo sapiens) (UniProt P10635); assay: Cytochrome P450 Family 2 Subfamily D Member 6 (CYP2D6) small molecule antagonists: luciferase reporter qHTS assay (AID 1671196); further: nearly all actives have a fitted effect of over 50% in size; further: potency means the concentration at half of the fitted maximal effect; on activity change, negative = inhibition: series mostly up to about 120 µM
# Outline: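 Cell-free P450-Glo system: CYP2D6 with proluciferin substrate was pre-incubated with compound for 10 min, then reacted with NADPH regeneration for 1 h at room temperature. Luciferin product was detected after 20 min, and data were reported as relative luminescence units.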
# [4] = molecular target: Cytochrome P450 2C9 (Homo sapiens) (UniProt P11712); assay: Cytochrome P450 Family 2 Subfamily C Member 9 (CYP2C9) small molecule antagonists: luciferase reporter qHTS assay (AID 1671198); further: nearly all actives have a fitted effect of over 50% in size; further: potency means the concentration at half of the fitted maximal effect; on activity change, negative = inhibition: series mostly up to about 120 µM
# Outline: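 CYP2C9 activity was measured with a P450-Glo proluciferin substrate. Enzyme–substrate mix was held with compound for 10 min at room temperature, then NADPH regeneration solution was added for 1 h at 37C. Luciferin product was read as luminescence.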
# [5] = Caspase-3/7 induction in CHO-K1 cells by small molecules, qHTS cell viability counter screen (AID 1346979); further: nearly all actives have a fitted effect of over 35% in size
# Outline: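 Following a 5hr settling period, CHO-K1 cells at 1,500 per well received DMSO-dissolved compounds. Cell viability was quantified 16hr later by CellTiter-Fluor fluorescence, measured after 1hr with reagent at 37C.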
# [6] = Caspase-3/7 induction in HepG2 cells by small molecules, qHTS cell viability counter screen (AID 1346981); further: series mostly up to about 92 µM; nearly all actives have a fitted effect of over 30% in size
# Outline: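 Wild-type HepG2 cells, 2,000/well, settled 5 hr at 37 C, 5% CO2 before compound addition. Viability read by CellTiter-Fluor fluorescence, reagent added after 16 hr compound exposure, then 1 hr at 37C, in the same wells as the caspase read.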
# [7] = molecular target: Nuclear receptor subfamily 1 group I member 2 (Rattus norvegicus) (UniProt Q9R1A7); assay: Rat pregnane X receptor (rPXR) activation by small molecules, qHTS assay (AID 1346983); conditions: rPXR luciferase reporter cells, One-Glo luminescence, 24 h; max activation: stronger effect = higher value; further: nearly all actives have a fitted effect of over 20% in size
# Outline: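 Cell-based rPXR luciferase reporter assay, 2,000 cells per well, rested 5hr at 37 C before compound addition in DMSO, then 24 hr at 37 C. One-Glo reagent was added and luminescence read after 30 min at room temperature.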
# [8] = molecular target: Nuclear receptor subfamily 1 group I member 2 (Homo sapiens) (UniProt O75469); assay: CYP3A4 induction through human pregnane X receptor (PXR) by small molecules, qHTS assay (AID 1346984); further: nearly all actives have a fitted effect of over 40% in size
# Outline: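 DPX-2 HepG2 cells carrying a PXR response element and CYP3A4-promoter luciferase construct, treated with compounds 24 hr at 37C. Then P450-Glo CYP3A4 Luciferin-IPA substrate (3uM final) for 3 hr at 37C, One-Glo added, luminescence read.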
# [9] = molecular target: Nuclear receptor subfamily 1 group I member 2 (Homo sapiens) (UniProt O75469); assay: Human pregnane X receptor (PXR) activation by small molecules, qHTS assay (AID 1346985); further: nearly all actives have a fitted effect of over 40% in size
# Outline: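 DPX-2 cells (HepG2 co-transfected with a PXR response element and a CYP3A4-promoter luciferase construct) were seeded at 2,000 per well, rested 5 hr at 37C, then exposed to DMSO-dissolved compounds for 24 hr. Activation was read as luciferase luminescence.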
# [10] = molecular target: Cytochrome P450 2C19 (Homo sapiens) (UniProt P33261); assay: Cytochrome P450 Family 2 Subfamily C Member 19 (CYP2C19) small molecule antagonists: luciferase reporter qHTS assay (AID 1671197); further: nearly all actives have a fitted effect of over 65% in size; further: potency means the concentration at half of the fitted maximal effect; on activity change, negative = inhibition: series mostly up to about 120 µM
# Outline: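 First, compounds are pinned into enzyme-substrate mix and held 10 min at room temperature. Second, NADPH regeneration solution is added and plates incubate 1 h at 37C. Third, detection reagent is added and luminescence read after 20 min.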
# Nuclear receptor subfamily 1 group I member 2 (Homo sapiens), sequence (O75469 whole entry, looked up): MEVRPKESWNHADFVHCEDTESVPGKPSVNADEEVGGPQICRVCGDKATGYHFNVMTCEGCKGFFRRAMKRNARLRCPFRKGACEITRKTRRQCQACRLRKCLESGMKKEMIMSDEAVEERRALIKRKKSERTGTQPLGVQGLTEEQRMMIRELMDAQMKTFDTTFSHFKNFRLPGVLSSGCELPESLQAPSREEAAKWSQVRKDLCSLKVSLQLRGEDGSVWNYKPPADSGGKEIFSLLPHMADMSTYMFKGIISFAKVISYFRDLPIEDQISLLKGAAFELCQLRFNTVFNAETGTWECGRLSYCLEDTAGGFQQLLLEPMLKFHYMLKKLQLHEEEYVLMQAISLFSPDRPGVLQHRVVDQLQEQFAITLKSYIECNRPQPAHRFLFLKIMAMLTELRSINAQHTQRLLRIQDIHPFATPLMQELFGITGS
# Nuclear receptor subfamily 1 group I member 2 (Rattus norvegicus), sequence (Q9R1A7 whole entry, looked up): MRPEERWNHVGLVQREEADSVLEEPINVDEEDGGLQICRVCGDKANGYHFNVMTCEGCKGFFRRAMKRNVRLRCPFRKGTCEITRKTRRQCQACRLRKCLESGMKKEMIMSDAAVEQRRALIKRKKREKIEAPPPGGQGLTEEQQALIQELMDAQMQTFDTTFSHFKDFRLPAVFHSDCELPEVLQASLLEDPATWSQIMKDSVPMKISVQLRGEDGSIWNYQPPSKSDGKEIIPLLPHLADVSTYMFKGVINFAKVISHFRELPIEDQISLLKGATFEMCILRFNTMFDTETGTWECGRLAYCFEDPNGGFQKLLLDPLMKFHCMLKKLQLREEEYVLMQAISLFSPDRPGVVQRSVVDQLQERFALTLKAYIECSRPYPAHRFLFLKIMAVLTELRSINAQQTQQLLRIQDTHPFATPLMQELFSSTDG
# Cytochrome P450 2C9 (Homo sapiens), sequence (P11712 whole entry, looked up): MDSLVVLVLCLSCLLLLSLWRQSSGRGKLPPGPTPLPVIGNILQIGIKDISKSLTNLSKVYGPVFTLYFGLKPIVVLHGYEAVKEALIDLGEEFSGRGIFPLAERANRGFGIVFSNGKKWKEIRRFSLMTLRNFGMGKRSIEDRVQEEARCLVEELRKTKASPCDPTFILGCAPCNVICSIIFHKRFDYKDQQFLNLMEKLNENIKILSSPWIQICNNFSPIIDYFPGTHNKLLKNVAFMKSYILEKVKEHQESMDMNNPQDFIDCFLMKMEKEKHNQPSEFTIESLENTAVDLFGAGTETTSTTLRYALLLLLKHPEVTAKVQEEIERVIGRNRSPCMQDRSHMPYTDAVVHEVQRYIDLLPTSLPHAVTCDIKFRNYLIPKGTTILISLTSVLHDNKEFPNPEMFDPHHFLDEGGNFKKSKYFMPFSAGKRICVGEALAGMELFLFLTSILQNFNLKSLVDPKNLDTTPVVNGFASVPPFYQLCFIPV
# Cytochrome P450 2D6 (Homo sapiens), sequence (P10635 whole entry, looked up): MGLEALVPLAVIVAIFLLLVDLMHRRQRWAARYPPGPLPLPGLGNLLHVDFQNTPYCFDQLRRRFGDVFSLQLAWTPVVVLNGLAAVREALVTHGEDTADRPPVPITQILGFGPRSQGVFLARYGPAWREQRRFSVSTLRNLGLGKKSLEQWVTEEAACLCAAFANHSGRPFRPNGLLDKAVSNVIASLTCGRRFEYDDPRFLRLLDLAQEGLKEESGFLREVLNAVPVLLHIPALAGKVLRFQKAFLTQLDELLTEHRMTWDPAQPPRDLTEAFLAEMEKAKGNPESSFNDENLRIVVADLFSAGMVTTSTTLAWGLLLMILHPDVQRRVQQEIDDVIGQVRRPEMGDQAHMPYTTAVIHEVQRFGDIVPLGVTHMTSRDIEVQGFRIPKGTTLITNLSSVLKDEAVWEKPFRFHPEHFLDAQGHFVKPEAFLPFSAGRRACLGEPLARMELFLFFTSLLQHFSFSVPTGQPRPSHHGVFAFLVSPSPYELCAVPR
# Cytochrome P450 2C19 (Homo sapiens), sequence (P33261 whole entry, looked up): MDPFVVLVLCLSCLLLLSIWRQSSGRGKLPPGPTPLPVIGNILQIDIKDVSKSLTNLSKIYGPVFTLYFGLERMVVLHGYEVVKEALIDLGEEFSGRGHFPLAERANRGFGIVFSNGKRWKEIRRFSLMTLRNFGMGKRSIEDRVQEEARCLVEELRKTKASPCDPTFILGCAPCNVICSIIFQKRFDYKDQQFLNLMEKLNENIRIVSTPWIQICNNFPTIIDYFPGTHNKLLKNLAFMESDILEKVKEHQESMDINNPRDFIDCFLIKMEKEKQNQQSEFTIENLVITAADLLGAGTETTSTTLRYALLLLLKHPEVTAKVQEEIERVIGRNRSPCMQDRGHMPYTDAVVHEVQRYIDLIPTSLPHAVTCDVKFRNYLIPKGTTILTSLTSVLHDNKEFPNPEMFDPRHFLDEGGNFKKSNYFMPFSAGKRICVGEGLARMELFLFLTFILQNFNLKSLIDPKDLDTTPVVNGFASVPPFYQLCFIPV
smiles,measurement,setting,value
COc1cc2c(cc1OC)-c1cc3ccc(OC)c(OC)c3c[n+]1CC2,outcome,[1],inactive
same,Potency,[2],inactive
same,Potency,[3],9.02 µM (active)
same,Potency,[4],inactive
CCC(C)(CCCC(C)C)OC(C)=O (centres undefined),Potency,[5],inactive
same,outcome,[1],inactive
same,Potency,[2],inactive
same,Potency,[3],inactive
same,Potency,[4],inactive
CCC1C(=O)OCC1Cc1cncn1C (centres undefined),outcome,[1],inactive
same,Potency,[6],inactive
same,Potency,[2],inactive
same,max activation,[7],-2.44%
same,Potency,[8],inactive
same,Potency,[9],inactive
same,Potency,[3],inactive
same,Potency,[10],inactive
CCCCS(=O)(=O)N[C@@H](Cc1ccc(OCCCCC2CCNCC2)cc1)C(=O)O,Potency,[5],inactive
same,outcome,[1],inactive
same,Potency,[2],inactive
same,Potency,[3],inactive
same,Potency,[10],inactive
CC1=CC(=O)[C@H]2C[C@@H]1C2(C)C,Potency,[5],inactive
same,outcome,[1],inactive
same,Potency,[2],inactive
same,Potency,[3],inactive
same,Potency,[10],inactive
same,Potency,[4],inactive
O=S(=O)(O)c1cc(O)c(O)c(S(=O)(=O)O)c1,Potency,[5],inactive
same,outcome,[1],inactive
same,Potency,[2],inactive
same,Potency,[3],inactive
same,Potency,[4],inactive
CCOc1ccc2nc(S(N)(=O)=O)sc2c1,Potency,[5],inactive
same,Potency,[6],inactive
same,Potency,[3],inactive
COc1c(N2CCNC(C)C2)c(F)cc2c(=O)c(C(=O)O)cn(C3CC3)c12 (centres undefined),Potency,[5],inactive
same,outcome,[1],inactive
same,Potency,[2],inactive
same,Potency,[3],inactive
same,Potency,[10],inactive
same,Potency,[4],inactive
Clc1cc(Cl)cc(Cl)c1,Potency,[5],inactive
same,outcome,[1],inactive
same,Potency,[2],inactive
same,Potency,[3],inactive
same,Potency,[4],inactive
CO[C@@]1(NC(=O)CSC[C@@H](N)C(=O)O)C(=O)N2C(C(=O)O)=C(CSc3nnnn3C)CS[C@@H]21,Potency,[5],inactive
same,outcome,[1],inactive
same,Potency,[2],inactive
same,Potency,[10],inactive
same,Potency,[4],inactive
CN1C(C)(C)CC(O)CC1(C)C,Potency,[5],inactive
same,outcome,[1],inactive
same,Potency,[2],inactive
same,Potency,[3],inactive
same,Potency,[4],inactive
Nc1ccn([C@@H]2O[C@H](CO)[C@@H](O)C2(F)F)c(=O)n1,outcome,[1],inactive
same,Potency,[6],inactive
same,max activation,[7],-12%
same,Potency,[8],inactive
same,Potency,[9],inactive
same,Potency,[3],inactive
same,Potency,[10],inactive
same,Potency,[4],inactive
CC12CCC(C(=O)C1=O)C2(C)C (centres undefined),Potency,[5],inactive
same,outcome,[1],inactive
same,Potency,[2],inactive
same,Potency,[3],inactive
same,Potency,[4],inactive
C[C@H]1[C@H](NC(=O)/C(=N/OC(C)(C)C(=O)O)c2csc(N)n2)C(=O)N1S(=O)(=O)O (stereo in doubt),Potency,[5],inactive
same,outcome,[1],inactive
same,max activation,[7],-2.74%
same,Potency,[3],inactive
same,Potency,[10],inactive
CC(C)(C#N)Nc1nc(Cl)nc(NC2CC2)n1,Potency,[5],inactive
same,outcome,[1],inactive
same,Potency,[2],27.3 µM (active)
same,Potency,[4],inactive
CCOCC(C)O (centres undefined),Potency,[5],inactive
same,outcome,[1],inactive
same,Potency,[10],inactive
same,Potency,[4],inactive
CO[Si](C)(OC)c1ccccc1,Potency,[5],inactive
same,outcome,[1],inactive
same,Potency,[2],30.6 µM (active)
same,Potency,[3],inactive
same,Potency,[10],7.1 µM (active)
NC(=O)N1c2ccccc2CC(=O)c2ccccc21,outcome,[1],inactive
same,Potency,[6],inactive
same,max activation,[7],-3.02%
same,Potency,[4],inactive
Clc1cc(Cl)c(Cl)nc1Cl,Potency,[5],inactive
same,outcome,[1],inactive
same,Potency,[2],inactive
same,Potency,[4],inactive
C=C(C)C(=O)OCC1CCCO1 (centres undefined),Potency,[5],inactive
same,outcome,[1],inactive
same,Potency,[10],inactive
same,Potency,[4],inactive
CC/C=C\CCOC(C)OCC (centres undefined),Potency,[5],inactive
same,outcome,[1],inactive
same,Potency,[2],inactive
same,Potency,[3],inactive
same,Potency,[10],inactive
same,Potency,[4],inactive
CC(C(=O)O)c1cccc(Oc2ccccc2)c1 (centres undefined),outcome,[1],inactive
same,Potency,[6],inactive
same,max activation,[7],-0.273%
same,Potency,[3],inactive
same,Potency,[10],inactive
C=C(C)C(=O)OCCOCCOCCOCCOC(=O)C(=C)C,Potency,[5],inactive
same,outcome,[1],inactive
same,Potency,[2],inactive
same,Potency,[3],inactive
same,Potency,[10],71 µM (active)
same,Potency,[4],63.3 µM (active)
CCCCCCCCCCCCCCC(=O)O,Potency,[5],inactive
same,outcome,[1],inactive
same,Potency,[2],inactive
same,Potency,[3],inactive
same,Potency,[4],inactive
CCN1C=CN(C)C1C (centres undefined),outcome,[1],inactive
same,Potency,[6],inactive
same,Potency,[2],inactive
same,Potency,[3],inactive
same,Potency,[4],inactive
O=C(O)c1cn(C2CC2)c2cc(N3CCNCC3)c(F)cc2c1=O,Potency,[5],inactive
same,outcome,[1],inactive
same,max activation,[7],-1.42%
O=C1c2ccccc2C(=O)c2cc(O)ccc21,Potency,[5],inactive
same,outcome,[1],inactive
same,Potency,[2],17.2 µM (active)
same,Potency,[10],22.5 µM (active)
same,Potency,[4],25.2 µM (active)
O=[N+]([O-])c1ccc(/C=N\O)o1,outcome,[1],inactive
same,Potency,[6],inactive
same,max activation,[7],-2.63%
same,Potency,[8],inactive
same,Potency,[9],inactive
same,Potency,[3],inactive
same,Potency,[10],inactive
CN1CCN(c2cc3c(nn2)Oc2ccccc2N3C)CC1,"activity change, negative = cytotoxicity",[5],3.04% [at 19 µM]
same,caspase-3/7 activation,[1],-3.65% [at 19 µM]
same,max activation,[7],8.97%
same,Potency,[8],inactive
same,Potency,[9],inactive
same,Potency,[10],inactive
same,"activity change, negative = inhibition",[4],2.38% [at 23.6 µM]

# Source: PubChem BioAssay (Tox21)
